A short description of assay [1]: Nuclear factor erythroid 2-related factor 2/antioxidant responsive element (Nrf2/ARE) small molecule agonists: qHTS cell viability counter screen in human keratinocytes (AID 1919968; active = well fitted curve in the direction sought with a large enough effect in the repeat runs; an effect the other way counts as inactive or inconclusive; also: nearly all actives have a fitted effect of over 55% in size; also: potency is read from the fitted curve at half-maximal effect). The method in brief:
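Stably transfected HaCaT (KeratinoSens), 1,500/well. Test agents in DMSO were applied for 23 h, 37 C/5% CO2. CellTiter-Fluor was incubated 1 h before the fluorescence read.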
A general note: In qHTS, concentration-response curves come from the screen itself.

A short description of assay [2]: Nuclear factor erythroid 2-related factor 2/antioxidant responsive element (Nrf2/ARE) small molecule agonists: luciferase reporter gene qHTS assay in human keratinocytes (AID 1919969). Also: nearly all actives have a fitted effect of over 35% in size. Also: potency is read from the fitted curve at half-maximal effect.
Assay [3] addresses KiSS-1 receptor (Homo sapiens) (UniProt Q969F8). Put plainly: Human kisspeptin (KISS1R) small molecule agonists, calcium flux assay in KISS1R-HEK293 cells (AID 1920064; active = well fitted curve in the direction sought with a large enough effect in the repeat runs; an effect the other way counts as inactive or inconclusive). The method in brief: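 After overnight (18 h) culture at 37 C/5% CO2, human KISS1R-HEK293 cells received calcium dye for 1 h, then test compound; emission at 540 nm (excitation 480 nm) was tracked for 3 min.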
(In general: A change in cytosolic calcium serves as a functional read-out for many receptors and channels.)

Assay [4] in a line: G protein-coupled receptor (GPCR) small molecule agonists, calcium flux assay: HEK293 wild type cell line counter screen (AID 1920065). In short, it runs like this:
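Following 18 h incubation at 37 C/5% CO2, plates got calcium dye for 1 h; compounds, ATP or DMSO were then pinned in and fluorescence followed kinetically (480/540 nm).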

The nature of assay [5]: p53 small molecule agonists, cell-based qHTS assay with human liver microsomes (AID 1963577).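 Also: p53 response element beta-lactamase reporter cells with liver microsomes plus NADPH.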 The method in brief: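 HLM-supplemented p53RE-bla reporter assay: 16 h compound exposure at 37 C, microsomes and NADPH each 0.5 mg/mL final, read by fluorescence intensity.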
Assay [6] is described as follows: p53 small molecule agonists, cell-based qHTS assay with rat liver microsomes (AID 1963578). In short, it runs like this: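 Quantitative HTS of the Tox21 10K library: p53RE-bla cells, rat liver microsomes plus NADPH at 0.5 mg/mL final each, 16 h at 37 C, beta-lactamase fluorescence detection.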
Assay [7] can be described thus: p53 small molecule agonists, cell-based qHTS assay with human liver microsomes: qHTS cell viability counter screen (AID 1963579). Also: nearly all actives have a fitted effect of over 45% in size. The method in brief: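 Viability of p53RE-bla cells is measured as CellTiter-Glo luminescence following a 16 h, 37 C incubation with compound, liver microsomes from human donors and NADPH.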
Assay [8] in a line: p53 small molecule agonists, cell-based qHTS assay with rat liver microsomes: qHTS cell viability counter screen (AID 1963580). Also: nearly all actives have a fitted effect of over 45% in size. In short, it runs like this:
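Cytotoxicity counter screen: intracellular ATP read by CellTiter-Glo luminescence in the p53 reporter wells. HCT-116 p53RE-bla cells were treated for 16 h at 37 C alongside rat liver microsomes and NADPH, each 0.5 mg/mL final.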

A short description of assay [9]: p53 small molecule agonists, cell-based qHTS assay: qHTS cell viability counter screen (AID 1963581). Also: nearly all actives have a fitted effect of over 45% in size. Also: potency is read from the fitted curve at half-maximal effect. In short, it runs like this:
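qHTS counter screen: 16 h compound exposure at 37 C of p53RE-bla HCT-116 cells (4,000 per well, seeded 5 h prior), cell viability by ATP luminescence.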

Assay [10] has as its target 5-hydroxytryptamine receptor 2A (Homo sapiens) (UniProt P28223). Put plainly: 5-hydroxytryptamine receptor 2A (HTR2A) small molecule antagonists, cell-based qHTS assay (AID 1963586). Also: nearly all actives have a fitted effect of over 45% in size. The method in brief:
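CHO cells stably expressing human HTR2A were plated for 18 h at 37 C, then loaded with calcium dye for 1 h. Compounds were preincubated 5 min at room temperature before DOI (4 nM solution) was added. Kinetic fluorescence was read for 3 min.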

Assay [11] has the same target. The assay is described as follows: 5-hydroxytryptamine receptor 2A (HTR2A) small molecule agonists, cell-based qHTS assay (AID 1963587). Also: nearly all actives have a fitted effect of over 30% in size. In short, it runs like this:
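Kinetic calcium-flux fluorescence (2 min, 1 sec intervals) after compound addition in agonist mode. HTR2A-CHO cells were cultured 18 h, then dye-loaded 1 h at 37 C.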

The target of assay [12] is Muscarinic acetylcholine receptor M1 (Homo sapiens) (UniProt P11229). Put plainly: Cholinergic receptor muscarinic 1 (CHRM1) small molecule antagonists, cell-based qHTS assay (AID 1963588). Also: nearly all actives have a fitted effect of over 40% in size. In short, it runs like this: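 Compounds were tested at 15 concentrations in three independent runs. Dye-loaded CHRM1-CHO cells were exposed 5 min at room temperature before stimulation by acetylcholine added at 50nM. Intracellular calcium was read kinetically on FDSS for 3 min.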
Chain of Muscarinic acetylcholine receptor M1 (Homo sapiens) (P11229 whole entry, looked up): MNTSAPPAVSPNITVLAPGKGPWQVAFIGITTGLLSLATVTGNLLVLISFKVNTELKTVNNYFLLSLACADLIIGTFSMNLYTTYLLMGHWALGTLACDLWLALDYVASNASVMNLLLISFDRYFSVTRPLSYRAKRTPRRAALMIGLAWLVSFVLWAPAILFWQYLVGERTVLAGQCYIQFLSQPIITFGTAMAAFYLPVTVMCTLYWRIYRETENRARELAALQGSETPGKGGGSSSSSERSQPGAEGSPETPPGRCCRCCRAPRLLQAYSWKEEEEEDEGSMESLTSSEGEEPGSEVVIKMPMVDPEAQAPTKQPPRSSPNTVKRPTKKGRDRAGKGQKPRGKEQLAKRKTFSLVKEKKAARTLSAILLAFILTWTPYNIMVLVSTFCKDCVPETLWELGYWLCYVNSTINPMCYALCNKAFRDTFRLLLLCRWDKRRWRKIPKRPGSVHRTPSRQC

Assay [13] shares this target. Put plainly: Cholinergic receptor muscarinic 1 (CHRM1) small molecule agonists, cell-based qHTS assay (AID 1963589). Also: nearly all actives have a fitted effect of over 35% in size. The method in brief:
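Kinetic fluorescence (1 s intervals) of calcium-sensitive dye in human M1 CHO cells after compound addition; cells pre-incubated 18 h at 37 C/5% CO2 and dye-loaded 1 h.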

In assay [14] the target is Beta-2 adrenergic receptor (Homo sapiens) (UniProt P07550). The assay is described as follows: Adrenergic beta2 receptor (ADRB2) small molecule antagonists, cell-based qHTS assay (AID 1963592). Also: series mostly up to about 92 µM; nearly all actives have a fitted effect of over 50% in size. In short, it runs like this:
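Assay format: CHO-ADRB2 cells, 18-20hr seeding at 37C/5% CO2, then compound plus 1nM isoproterenol agonist mix for 0.5hr RT. Homogeneous time-resolved fluorescence cAMP detection after 1hr, expressed as 665/615 nm ratio.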

The target in assay [15] is D(2) dopamine receptor (Homo sapiens) (UniProt P14416). The assay is described as follows: Dopamine D2 receptor (DRD2) small molecule agonists, cell-based qHTS assay (AID 1963594). Also: nearly all actives have a fitted effect of over 35% in size. The method in brief:
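cAMP accumulation in DRD2-HEK293 cells measured by HTRF after 1 h detection; compounds added 10 min before NKH477 (200nM […]) forskolin-analogue stimulation, 30 min at room temperature, with Ro20-1724 present at 0.1 mM final.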

For assay [16] the target is unchanged. Put plainly: Dopamine D2 receptor (DRD2) small molecule antagonists, cell-based qHTS assay (AID 1963595; active = well fitted inhibition curve with a large enough effect in the signal ratio in the repeat runs, with a control signal flat; the % refers to the signal ratio). In short, it runs like this:
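Human DRD2 antagonist qHTS measuring cAMP by HTRF. The cells are exposed to compound for 10 min, then to NKH477 (200 nM) and quinpirole (12 nM) for 30 min at RT, with Ro20-1724 (0.1 mM) present throughout.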

Assay [17] in a line: p53 small molecule agonists, cell-based qHTS assay (AID 1963582; active = well fitted activation curve with a large enough effect in the signal ratio in the repeat runs, not every such curve was filed as active; the % refers to the signal ratio). The method in brief: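 Measured: fluorescence from cleaved LiveBLAzer substrate. System: p53RE-bla cells, 16 h compound treatment at 37 C, 2 h substrate step at room temperature.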
Assay [18] can be described thus: cAMP Responsive Elements (CRE) small molecule agonists, cell-based qHTS assay (AID 1963590). The method in brief: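 Test agents in DMSO were incubated 3 h at 37 C/5% CO2 with CRE-bla HEK 293T cells seeded 18 h earlier; LiveBLAzer B/G FRET substrate was added and read after 2 h at room temperature.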
Assay [19] is described as follows: cAMP Responsive Elements (CRE) small molecule antagonists, cell-based qHTS assay (AID 1963591; active = well fitted inhibition curve with a large enough effect in the signal ratio in the repeat runs, not every such curve was filed as active; the % refers to the signal ratio). The method in brief: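 Reporter line CRE-bla HEK 293T in dialyzed-FBS DMEM; cells preincubated 18 h, treated 3 h with compound plus NKH477 (0.25 uM final); LiveBLAzer FRET, 2 h RT.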

Structures are written as SMILES. Unmarked numbers belong to inactive results. Records with an inconclusive call do not appear. Calls of active or inactive are those of the source. Unless noted, calls follow the shape of the full dose curve.

Chain of Beta-2 adrenergic receptor (Homo sapiens) (P07550 whole entry, looked up): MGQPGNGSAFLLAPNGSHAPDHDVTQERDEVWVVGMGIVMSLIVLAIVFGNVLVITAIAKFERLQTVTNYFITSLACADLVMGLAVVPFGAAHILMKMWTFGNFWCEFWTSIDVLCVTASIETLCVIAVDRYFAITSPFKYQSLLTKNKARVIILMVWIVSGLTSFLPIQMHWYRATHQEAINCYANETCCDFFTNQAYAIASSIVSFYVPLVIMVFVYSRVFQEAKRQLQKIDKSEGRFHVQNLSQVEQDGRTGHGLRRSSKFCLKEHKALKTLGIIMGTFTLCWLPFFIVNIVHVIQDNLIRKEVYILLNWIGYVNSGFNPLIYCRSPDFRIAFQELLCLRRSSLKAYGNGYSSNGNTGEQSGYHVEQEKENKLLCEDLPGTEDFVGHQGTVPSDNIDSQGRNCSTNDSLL
Chain of D(2) dopamine receptor (Homo sapiens) (P14416 whole entry, looked up): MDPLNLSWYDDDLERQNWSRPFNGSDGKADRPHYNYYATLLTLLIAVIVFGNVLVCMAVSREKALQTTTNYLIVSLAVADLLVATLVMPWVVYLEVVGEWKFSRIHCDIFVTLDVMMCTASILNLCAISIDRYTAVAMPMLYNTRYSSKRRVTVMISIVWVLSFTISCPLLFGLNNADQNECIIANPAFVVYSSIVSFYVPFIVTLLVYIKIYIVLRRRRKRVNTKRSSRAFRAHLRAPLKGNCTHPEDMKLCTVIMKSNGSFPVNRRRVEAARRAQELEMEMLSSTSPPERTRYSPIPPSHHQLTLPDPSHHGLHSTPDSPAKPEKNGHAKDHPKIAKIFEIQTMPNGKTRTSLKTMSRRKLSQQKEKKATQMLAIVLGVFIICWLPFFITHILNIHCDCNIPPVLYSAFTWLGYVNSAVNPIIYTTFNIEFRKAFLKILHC
Chain of 5-hydroxytryptamine receptor 2A (Homo sapiens) (P28223 whole entry, looked up): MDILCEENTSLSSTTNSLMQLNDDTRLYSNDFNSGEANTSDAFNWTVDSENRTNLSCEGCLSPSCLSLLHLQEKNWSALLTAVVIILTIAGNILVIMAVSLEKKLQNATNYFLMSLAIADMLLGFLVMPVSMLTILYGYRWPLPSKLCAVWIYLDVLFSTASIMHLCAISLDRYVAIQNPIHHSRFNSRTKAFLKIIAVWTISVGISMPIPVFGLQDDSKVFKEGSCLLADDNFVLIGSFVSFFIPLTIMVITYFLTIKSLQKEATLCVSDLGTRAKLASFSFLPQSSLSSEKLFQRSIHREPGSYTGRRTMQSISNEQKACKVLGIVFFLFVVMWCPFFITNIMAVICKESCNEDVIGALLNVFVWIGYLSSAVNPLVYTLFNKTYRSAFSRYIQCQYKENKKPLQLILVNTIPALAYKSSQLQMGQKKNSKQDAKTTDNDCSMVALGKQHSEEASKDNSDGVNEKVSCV
Chain of KiSS-1 receptor (Homo sapiens) (Q969F8 whole entry, looked up): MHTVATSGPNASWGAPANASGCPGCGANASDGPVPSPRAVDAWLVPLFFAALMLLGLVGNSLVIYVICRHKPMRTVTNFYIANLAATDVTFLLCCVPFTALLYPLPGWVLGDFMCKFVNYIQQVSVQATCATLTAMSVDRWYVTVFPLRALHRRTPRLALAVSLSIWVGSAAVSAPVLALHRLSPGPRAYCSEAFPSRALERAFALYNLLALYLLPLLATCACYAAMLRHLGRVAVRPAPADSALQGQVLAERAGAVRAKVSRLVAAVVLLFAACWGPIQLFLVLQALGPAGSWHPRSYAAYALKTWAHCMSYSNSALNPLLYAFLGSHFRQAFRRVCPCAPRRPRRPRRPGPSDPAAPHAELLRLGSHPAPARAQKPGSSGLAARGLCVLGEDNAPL

With `Clc1nc(C(Cl)(Cl)Cl)c(Cl)c(Cl)c1Cl`, the Potency is 48.6 µM (active) in assay [1] and 21.7 µM (active) in [2]. Besides, the outcome in assay [3] and in assay [4] was inactive. The Potency result in [5], in assay [6], in assay [7], in assay [8], in assay [9] and in assay [10] was “inactive” each time. The Potency entry in assay [11], in assay [12], in [13], in assay [14], in assay [15] and in [16] was “inactive” throughout.
As to `CCCC(=O)O[C@]1(C(=O)CC)CC[C@H]2[C@@H]3CCC4=CC(=O)CC[C@]4(C)[C@H]3[C@@H](O)C[C@@]21C`, the Potency result in assay [1], in assay [2], in assay [5], in assay [6], in [7] and in [8] was “inactive” each time. In addition, the Potency entry in assay [9], in assay [17], in assay [10], in assay [13], in [14] and in [15] was “inactive” throughout. Also, the Potency entry in assay [16] was “inactive”. For the same molecule, the outcome in assay [3] and in assay [4] was inactive.
In the case of `CC(C)(C#N)Nc1nc(Cl)nc(NC2CC2)n1`, the Potency result in assay [1], in [2], in [5], in assay [6], in assay [7] and in assay [8] was “inactive” in each case. Besides, the Potency entry in assay [9], in assay [17], in assay [10], in assay [12], in [13] and in assay [18] was “inactive” in each case. The Potency entry in assay [14], in [15] and in assay [16] was “inactive” throughout. The outcome in assay [3] and in assay [4] was inactive.
As for `O=C(O)CCCc1ccccc1`, the Potency result in [1], in assay [2], in [5], in assay [6], in assay [7] and in assay [8] was “inactive” each time. Further, the Potency entry in assay [9], in assay [17], in [11], in assay [13], in [18] and in [19] was “inactive” in each case. Moreover, the Potency result in assay [14], in [15] and in assay [16] was “inactive” throughout. The outcome in assay [3] and in [4] was inactive.
Consider `CO[C@@]1(NC(=O)CSCC#N)C(=O)N2C(C(=O)O)=C(CSc3nnnn3C)CS[C@@H]21`, for which the Potency result in assay [1], in assay [2], in assay [5], in [6], in [7] and in [8] was “inactive” each time. In addition, the Potency entry in [9], in [17], in assay [18], in assay [19], in assay [14] and in [15] was “inactive” in each case. Further, the result in assay [3] and in assay [4] was inactive.
With `CCN(CC)CCOc1ccc(C(O)(Cc2ccc(Cl)cc2)c2ccc(C)cc2)cc1` (configuration not stated), the values for the Potency in [1] and in assay [9] were 26.6 µM (active) and 19.9 µM (active), respectively. Further, the Potency result in assay [2], in assay [5], in assay [6], in assay [7], in assay [8] and in assay [17] was “inactive” each time. The Potency entry in assay [10], in assay [14] and in assay [16] was “inactive” in each case. The outcome in [3] and in [4] was inactive.
On to `Cc1ccc2ccccc2n1`, for which the Potency entry in assay [1], in [2], in assay [5], in [6], in assay [7] and in assay [8] was “inactive” each time. The Potency entry in [9], in assay [10], in [11], in assay [12], in assay [13] and in assay [18] was “inactive” throughout. Also, the Potency entry in [19], in [14], in [15] and in assay [16] was “inactive” throughout. The outcome in [3] and in assay [4] was inactive.
On to `C=CS(=O)(=O)O`, for which the Potency entry in assay [1], in [2], in assay [5], in [6], in assay [7] and in assay [8] was “inactive” in each case. Moreover, the Potency entry in [9], in assay [10], in [11], in assay [12], in assay [13] and in assay [18] was “inactive” in each case. Moreover, the Potency entry in [19], in assay [14] and in assay [16] was “inactive” throughout. The result in assay [3] and in assay [4] was inactive.
